# According to paper PMC4336329 (PLoS ONE, 2015):
# In all, about 310,000 compounds went through this assay and about 14,000 (4.5%) showed an effect of 50% or more. The effect is printed as a negative number. Many of the other results were omitted from the sample, so strong results are more common in it than they were.
# Target: human ether-à-go-go-related gene (hERG) potassium channel (human, UniProt Q12809)
# Test: primary screen, population patch clamp on CHO cells stably expressing hERG; higher = less effect of the substance
# 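Note: peak tail current of the secondary pulse compared with the same well before compound.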
# human ether-à-go-go-related gene (hERG) potassium channel, sequence (Q12809 whole entry, looked up): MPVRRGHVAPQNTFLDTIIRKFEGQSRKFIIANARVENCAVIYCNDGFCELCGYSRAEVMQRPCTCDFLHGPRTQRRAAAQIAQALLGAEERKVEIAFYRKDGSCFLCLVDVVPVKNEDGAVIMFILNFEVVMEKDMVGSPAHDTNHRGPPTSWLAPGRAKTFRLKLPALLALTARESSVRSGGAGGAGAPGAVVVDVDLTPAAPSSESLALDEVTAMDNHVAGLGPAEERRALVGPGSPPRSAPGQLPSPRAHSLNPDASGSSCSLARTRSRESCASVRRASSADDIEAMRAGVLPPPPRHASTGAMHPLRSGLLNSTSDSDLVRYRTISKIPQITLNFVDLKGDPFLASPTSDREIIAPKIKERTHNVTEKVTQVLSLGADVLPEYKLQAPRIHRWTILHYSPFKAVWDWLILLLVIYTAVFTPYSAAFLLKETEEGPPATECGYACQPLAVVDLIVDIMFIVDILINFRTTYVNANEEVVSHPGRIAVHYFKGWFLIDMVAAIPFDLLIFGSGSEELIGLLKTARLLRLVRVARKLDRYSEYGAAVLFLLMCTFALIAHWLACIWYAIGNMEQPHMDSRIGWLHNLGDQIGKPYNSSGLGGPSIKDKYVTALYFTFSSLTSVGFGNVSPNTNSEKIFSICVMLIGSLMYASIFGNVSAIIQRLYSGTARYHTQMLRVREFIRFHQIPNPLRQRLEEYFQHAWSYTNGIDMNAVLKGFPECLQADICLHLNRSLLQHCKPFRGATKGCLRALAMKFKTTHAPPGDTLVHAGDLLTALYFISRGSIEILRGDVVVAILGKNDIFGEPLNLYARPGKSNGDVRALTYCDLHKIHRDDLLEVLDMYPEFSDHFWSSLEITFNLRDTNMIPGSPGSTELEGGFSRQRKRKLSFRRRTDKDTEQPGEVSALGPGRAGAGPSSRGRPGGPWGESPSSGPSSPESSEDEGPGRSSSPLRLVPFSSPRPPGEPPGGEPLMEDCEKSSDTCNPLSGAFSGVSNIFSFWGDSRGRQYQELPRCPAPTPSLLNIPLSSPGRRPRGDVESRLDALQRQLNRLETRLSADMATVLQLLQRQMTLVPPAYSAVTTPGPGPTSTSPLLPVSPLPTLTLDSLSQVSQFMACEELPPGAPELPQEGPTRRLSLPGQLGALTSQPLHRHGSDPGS
row,Structure (SMILES),"hERG current change (%, negative = inhibition) at 10uM [%]"
1,Cc1cccc(NC(=O)c2ccccc2NC(=O)C(C)(C)C)n1,-0.982
2,O=C(O)/C=C/c1ccccc1Oc1ccc(Cl)cc1Cl,-8.85
3,CCCN1CCN(C(=O)Cn2c(=O)oc3cc(S(=O)(=O)NCc4ccccc4)ccc32)CC1,-6.53
4,CCCc1cnc(N2CCN(C(=O)c3c(-c4ccccc4)noc3C)CC2)nc1,-24.5
5,CCN(CC)Cc1c(O)ccc2c([N+](=O)[O-])c(C)n(-c3ccc(OC)cc3)c12,-24.9
6,CCN1CCN(C(=O)C2CCN(c3nnc(C)c4c(C)n(-c5ccc(C)cc5)nc34)CC2)CC1,3.86
7,CC1CCN(c2nc(-c3ccncc3)nc3ccccc23)CC1,-27
8,O=C(CCCc1ccccc1)Nc1ccc(Br)cc1F,14.4
9,CN(C)C1(CNC(=O)c2ccc(NS(=O)(=O)c3ccc(Cl)c(Cl)c3)cc2)CCCCC1,-74.1
10,CCc1nc(SCC(=O)Nc2nnc(CC)s2)c2c(C)c(C)sc2n1,8.99
11,COc1ccccc1NC(=S)N/N=C1\CC(C)(C)Oc2ccc(O)cc21,0.968
12,Cc1ccsc1C(=O)C1CCCN(Cc2cnc(N3CCCC3)s2)C1 (centres unmarked),-15.3
13,COc1ccc(S(=O)(=O)N2CCN(CC(=O)Nc3cc(Cl)ccc3Cl)CC2)cc1,-7.44
14,CCc1ccc2oc(=O)cc(CN3CCCCC3C)c2c1.Cl (centres unmarked),-16.7
15,COc1cc(NC(=O)C/C(C)=N/NC(=O)c2cccc(O)c2)c(OC)cc1Cl,-8.16
16,COc1cccc(S(=O)(=O)NC2CCN(C#N)C2)c1 (centres unmarked),9.23
17,CCOc1cc2c(cc1OCC)C(c1ccccc1)N(c1ccccc1)C(=O)C2 (centres unmarked),-6.2
18,Cc1cccc2cc(CN(Cc3ccco3)C(=O)NC3CCCCC3)c(=O)[nH]c12,-38.9
19,CN(C)CCN(C(=O)c1cccs1)c1nc2cc3c(cc2s1)OCCO3.Cl,-23.6
20,COc1cc(OC)c(OC)cc1CNCCc1cccc(F)c1.O=C(O)C(=O)O,-15.2
21,COc1ccc(-n2cc(CNCCc3cscn3)c(-c3ccccc3Cl)n2)cc1,-64.5
22,O=C(Cc1cccs1)N1CCN(c2cccc(Cl)c2)CC1,-12
23,CC1=C2[C@@H]3OC(=O)[C@H](C)C3CC[C@@]2(C)C=CC1=O (some centres unmarked),27.7

row,Structure (SMILES),"hERG current change (%, negative = inhibition) at 10uM [%]"
1,Cn1c(=O)n(C)c2cc([N+](=O)[O-])c(N3CCN(C(=O)c4ccccc4Cl)CC3)cc21,-34.4
2,Cc1cc([N+](=O)[O-])nn1CCCC(=O)NCc1ccc(F)cc1,-0.962
3,Cn1c(NC(=O)c2ccccc2)c(-c2cccs2)c(=O)c2ccccc21,7.07
4,Cc1cc(=O)oc2cc(OCC(=O)Nc3ccccc3C(N)=O)c(Cl)cc12,18.5
5,C=CCNC(=S)NNC(=O)c1ccc(OCCCC)cc1,10.2
6,Cc1cc(/C=C(/C#N)c2nc3ccccc3[nH]2)c(C)n1-c1ccccc1C(=O)O,15.8
7,CCOC(=O)C1CCN(c2c(NCc3ccc(C(=O)N(C)Cc4ccccc4)cc3)c(=O)c2=O)CC1,-65.2
8,O=C(c1ccc(F)cc1)N1CCC(n2nnc3ccccc32)CC1,-33.3
9,CCN1CCN(c2c(Cl)cccc2NC(=O)c2ccc([N+](=O)[O-])o2)CC1,-73.9
10,CCOc1ccc(OCC)c(NC(=O)CN2CCN(CC)CC2)c1.Cl,-43.3
11,CC1CC(C)CN(CCCNC(=O)C2CCCN(S(=O)(=O)N3CC(C)CC(C)C3)C2)C1 (centres unmarked),-61
12,CC(=O)N1CCN(c2ccc(NC(=O)c3cc4ccccc4o3)cc2)CC1,-24.5
13,O=C(O)CCCCCn1c(SCC(=O)c2ccc(O)c(O)c2)nc2ccsc2c1=O,32.2
14,CCn1c(SC)nnc1C1CCN(CC(=O)Nc2ccccc2N2CCOCC2)CC1,-31
15,Cc1ccc(C)c(N2CCN(C(=O)Cn3c(=O)[nH]c4ccsc4c3=O)CC2)c1,-4.12
16,Cl.O=C(c1ccc(F)cc1)C(CCCCCC(CN1CCOCC1)C(=O)c1ccc(F)cc1)CN1CCOCC1 (centres unmarked),-86.8
17,O=c1c2ccccc2[nH]c(=S)n1CCCN1CCOCC1,8.73
18,O=C1c2ccccc2C(=O)C1(CO)c1ccc(OC(F)F)cc1,18.3
19,COc1ccc(CN2CCC(C(=O)Nc3ccc(Oc4cccnc4)cc3)CC2)c(C)c1C,-36.8
20,c1ccc(-c2cn(CC3CCCCC3)nn2)cc1,-1.74
21,CCOCCCNC(=S)N1C2CCC1CC(NC(=O)NC1CCCCC1)C2 (centres unmarked),1.88
22,O=C(COc1coc(CN2CCc3ccccc3C2)cc1=O)Nc1cccc([N+](=O)[O-])c1,2.89
23,CCCCCCc1cc2cc(C(N)=O)c(=N)oc2cc1O,-59.8

row,Structure (SMILES),"hERG current change (%, negative = inhibition) at 10uM [%]"
1,Cc1ccc(C)c(OCCCN2CCc3ccccc3C2)c1.Cl,-49.4
2,CSc1ccccc1NC(=O)CN(C)C(=O)c1ccc2c(c1)OCCO2,5.66
3,Cc1ccc(OCCCN2CCOCC2)cc1,13.3
4,Cl.NS(=O)(=O)c1ccc(CCNCc2cc(Br)ccc2OCc2ccccc2F)cc1,-75.9
5,CCCc1nc2oc3c(NCc4ccccn4)ncnc3c2c2c1COC(C)(C)C2,-17.8
6,COc1ccccc1CCNS(=O)(=O)c1cn(C)nc1C,1.14
7,CCOC(=O)c1ccc(NC(=O)NCCN2CCCCC2)cc1,-31.6
8,COc1cccc(NC(=S)N(CCCN2CCCC2)Cc2cccn2Cc2ccc(Cl)cc2)c1,-41.2
9,CSc1ccc(NC(=O)NCCCN2CCN(c3ccccc3F)CC2)cc1,-55.1
10,O=C(c1ccc(N2CCN(S(=O)(=O)c3ccccc3)CC2)c([N+](=O)[O-])c1)N1CCOCC1,-35.1
11,CC(C)(C)c1ccc(C(=O)N/C(=C\c2cccs2)C(=O)N2CCOCC2)cc1,-7.22
12,COc1ccccc1Nc1c2ccccc2nc2ccccc12,-71
13,COc1ccccc1-n1ccnc(SCC(=O)NCc2ccccc2Cl)c1=O,8.39
14,COc1ccc(-c2ncc(CN3CCN(CCC(C)C)C(CCO)C3)cn2)cc1 (centres unmarked),-43.4
15,COc1ccc(CN2CCN(Cc3ccc(C(F)(F)F)cc3)CC2)cc1.O=C(O)C(=O)O,-65.7
16,CCOC(=O)C1(CCOc2ccccc2)CCN(C2Cc3ccccc3C2)CC1,-53.4
17,O=C(Nc1ccccc1N1CCCC1)c1cccc(F)c1,6.24
18,COc1ccc2cc(C(=O)C3CCCN(C(=O)Cc4c(C)noc4C)C3)ccc2c1 (centres unmarked),-68.5
19,OCCNc1nc(OCC(F)(F)F)nc(N2CCN(C34CC5CC(CC(C5)C3)C4)CC2)n1,-37.9
20,CCCCN(CC)Cc1ccc(CNC(=S)Nc2c(C)cc(C)cc2C)o1,-54.8
21,COC(=O)Cn1ccc2cc(S(=O)(=O)N3CCCCC3)ccc21,-8.73
22,CC(C)(O)[C@H]1Cc2cc3ccc(=O)oc3cc2O1,21.2
23,C=CCn1c(SCC(=O)N2CCN(c3ccccc3)CC2)nc2c([nH]c3ccccc32)c1=O,13.3

row,Structure (SMILES),"hERG current change (%, negative = inhibition) at 10uM [%]"
1,CCN1/C(=C/c2ccc3ccccc3[n+]2CCCS(=O)(=O)[O-])C=Cc2cc(C)ccc21,24.2
2,COc1cccc(Nc2ccc(C(=O)O)cc2N)c1,11.3
3,CC(C)(c1ccccc1)c1ccc(OCCN)cc1.Cl,-20.2
4,CCc1cccc2c(C(=O)COC(=O)C3=NNC(=O)CC3)c[nH]c12,-51.6
5,Cc1ccc(S(=O)(=O)Nc2cc(C(=O)NCCN(C)C)ccc2N2CCCCC2)cc1,-36.8
6,Fc1ccc(C2CC(c3ccccc3)n3ncnc3N2)cc1 (centres unmarked),-29.3
7,O=C(NC1CCCN(Cc2ccc(Cl)cc2)C1)c1c(F)cccc1F (centres unmarked),-15.7
8,CCN(CC)S(=O)(=O)c1ccc(F)c(C(=O)NCCCN2CCOCC2)c1,-11.7
9,O=C(Nc1cccc([N+](=O)[O-])c1)C1CC(=O)N(Cc2ccccc2)C1 (centres unmarked),-53.2
10,CCCCS(=O)(=O)Nc1ccc(Cc2ccncc2)cc1,-50.2
11,O=C(CN(C(=O)CCC(=O)Nc1ccccn1)c1ccc(F)cc1)NCc1ccco1,14.2
12,CCOc1ccc(NC(=O)CSc2nc3ccccc3c(=O)n2CCNC(C)=O)cc1,-6.93
13,COc1ccc(CC(C#N)(CO)c2nc3ccccc3[nH]2)cc1 (centres unmarked),-7.12
14,COc1ccccc1CNC(=O)C1CCN(S(=O)(=O)c2cccc([N+](=O)[O-])c2)CC1,-3.34
15,COC(=O)Cn1c2ccc(Cl)cc2c2nc(C)sc21,5.43
16,O=C(C1CC(=O)N(c2ccccc2)C1)N1CCC(c2nc3ccccc3[nH]2)CC1 (centres unmarked),9.08
17,Cl.Cn1c(C(=O)N2CCN(Cc3ccc4c(c3)OCO4)CC2)cc2sccc21,-8.46
18,CN(C)c1cc[n+](CC(=O)Nc2ccc(Cl)cc2)cc1.[Cl-],7.28
19,C=C[C@]1(C)C[C@@H](OC(=O)CSCCN(CC)CC)[C@]2(C)C(C)CC[C@]3(CCC(=O)[C@H]32)[C@@H](C)[C@@H]1O (some centres unmarked),-61.9
20,O=C(OC1CCOC1=O)c1cncc(Br)c1 (centres unmarked),-15.7
21,CCCn1ncc(CN2CCC(n3nccc3NC(=O)c3ccccc3Cl)CC2)c1C,-75.8
22,COc1cc(C(=O)N2CCC(N3CCCCCC3)CC2)cc(OC)c1OC.O=C(O)C(=O)O,-2.57
23,CCOc1ccc(CN(C)CC(=O)NCc2ccccc2Cl)cc1,-89.1
